From PubChem
Hits are enriched below; roughly 10% of the tested compounds scored in any of these assays.
NS1 function inh – influenza NS1 inhibition; Potency, µM (top dose mostly 46.1 µM), for inactives: at the highest dose activity, positive = more growth; actives 0.4% (n = 270,000); calls by dose curve; further: actives are rising curves; nearly all actives have a fitted effect of over 50% in size
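Recovery from NS1-induced slow growth read by OD600 in budding yeast switched to galactose assay medium (pH 6.0, -URA) at 1:100 dilution. Compound 23 nl per well; the matching strain lacking NS1 serves as control.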
SARS PLP yeast – blocks SARS-CoV papain-like protease in a yeast assay; S. cerevisiae expressing SARS-CoV PLpro, growth rescue; Potency, µM (doses to about 32.9 µM), without a hit: at the highest dose activity, positive = growth rescue, usual class: activators; actives 0.19% (n = 330,000); calls by dose curve; further: 0% is about no effect; nearly all actives have a fitted effect of over 55% in size
Pf growth 96h – P. falciparum growth inhibition at 96 hour, primary screen for plastid delayed-death inhibitors; actives 6.9% (n = 320,000); Potency, µM (highest dose often 28.7 µM), inactives show at the top dose activity change, negative = inhibition, usual class: inhibitors; P. falciparum luciferase reporter growth, 96 h; AID 504834; further: on the % scale 0 is the no-effect control and ±100 the full control effect
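Erythrocytes infected with luciferase-expressing P. falciparum were dispensed at 2% hematocrit and 0.05% parasitemia (final), then incubated with compounds 96 hours at 37 C in 5% CO2. Luminescence after detection reagent addition reported growth.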
Pf growth 48h – P. falciparum growth inhibition at 48 hours (one generation); P. falciparum luciferase growth in erythrocytes, 48 h; Potency, µM (doses to about 28.7 µM), without a hit: at the top dose activity change, negative = inhibition, most hits filed as inhibitors; actives 5.9% (n = 310,000); further: on the % scale 0 is the no-effect control and ±100 the full control effect
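Growth was read as firefly luciferase luminescence after a 48 h, 37 C, 5% CO2 exposure of compounds to reporter-bearing P. falciparum cultures (0.1% parasitemia, 2% hematocrit final) in Albumax-supplemented RPMI 1640.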
Active calls of the source: *; u = inconclusive; x = no result shown; ! = not active in a repeat. Unless noted, the call rests on the fitted dose curve; in most records, active means well fitted inhibition curve with a large enough effect; inconclusive means small, poorly fitted or top-dose-only effect, or another doubt; inactive means no such curve, though single readings can be large or run the other way. Potency means the concentration at half of the fitted maximal effect.

SMILES	NS1 function inh	SARS PLP yeast	Pf growth 96h	Pf growth 48h
Cc1ccc(C(=O)OCC(=O)NN2C(=O)NC3(CCC(C)CC3)C2=O)cc1 (configuration not stated)	x	2%	18%	u
COc1ccc(-c2cc(-c3ccccc3)c(C#N)c(S(C)=O)n2)cc1 (configuration not stated)	-6%	0%	9%	x
CCN(CC(=O)Nc1cc(Cl)ccc1C)C(=O)C1COc2ccccc2O1 (configuration not stated)	x	-3%	-23%	u
COc1ccc(/C=N/Nc2ncnc3scc(-c4ccccc4)c23)cc1OC	u	-3%	10µM*	x
Cc1cc(Nc2nc(Cl)c(Cl)cc2Cl)n(-c2ccccc2)n1	-10%	10%	-4%	4%
CC(Oc1ccc(F)cc1)C(=O)Nc1cc(S(=O)(=O)N2CCCCC2)ccc1N1CCOCC1 (configuration not stated)	x	-1%	9.3µM*	8.3µM*
Cc1ccc(C(=O)N2CCN(c3ccc([N+](=O)[O-])cc3)CC2)o1	-10%	-2%	0%	-15%
COCCn1nnnc1C(c1cccs1)N1CCN(c2cc(C)ccc2C)CC1 (configuration not stated)	-31%	-4%	u	13µM*
COc1cc(/C=N/NC(=S)Nc2cccc(Cl)c2C)ccc1OCC(=O)N1CC(C)OC(C)C1 (configuration not stated)	u	-8%	u	9.3µM*
CCOc1ccccc1C1CC(=O)Nc2cc(C)c(C)cc21 (configuration not stated)	-3%	4%	12µM*	16%
O=c1c2c([nH]c3ccc(Br)cc13)CCCC2	-104%	-14%	0%	0.33µM*
NS(=O)(=O)c1ccc(NCc2nc3ccccc3[nH]2)cc1	-3%	x	x	x
CCCCCCCCCCOC(=O)Cn1c(COc2cccc(C)c2)[n+](C)c2ccccc21	-101%	-7%	5.2µM*	u
O=C(OCCOc1ccc(Br)cc1)c1ccc(Cl)c(S(=O)(=O)N2CCOCC2)c1	x	1%	-33%	u
COCCN(CCOC)c1nc(-c2ccc(Cl)cc2)nc2ccccc12	-34%	-17%	u	0%
COC(=O)C1=C(N)N(c2ccc(F)cc2)C2=C(C(=O)CCC2)C1c1ccc2c(c1)OCO2 (configuration not stated)	-5%	1%	65%	10µM*
CCc1ccc(C(O)(CC)C(CN2CCOCC2)c2ccccc2)cc1 (configuration not stated)	1%	0%	0%	12µM*
Cc1ccc2[nH]c3c(c2c1)CN(C(=O)CN1CCSCC1)CC3	6%	4%	13%	u
O=C(CCc1ccccc1)Nc1ccc(S(=O)(=O)N2CCCC2)cc1	1%	1%	8.3µM*	u
Cc1c(NC(=O)c2ccc(S(=O)(=O)N3CCOCC3)cc2)c(=O)n(-c2ccccc2)n1C	-1%	1%	-12%	-3%
CCOC(=O)C1CCCN(C(=O)c2cccc(S(=O)(=O)N(Cc3ccccc3)c3ccccc3OC)c2)C1 (configuration not stated)	x	-1%	u	10µM*
COc1ccc(N(CC(=O)NCc2ccncc2)S(=O)(=O)c2ccccc2[N+](=O)[O-])c(OC)c1	-1%	0%	16%	-14%
Nc1ncnc2c1c(-c1ccc(Oc3ccccc3)cc1)cn2C1CCCC1	u	x	5.2µM*	8.3µM*
Oc1ccc(/C=N\Nc2cc(N3CCOCC3)nc(N3CCOCC3)n2)c(O)c1	7%	9%	u	u
CCOc1ccc(/C=N/NC(=O)c2ccccc2C)cc1CN1CC2CC(C1)c1cccc(=O)n1C2 (configuration not stated)	x	1%	u	3.7µM*
SMILES	NS1 function inh	SARS PLP yeast	Pf growth 96h	Pf growth 48h
O=C(NCCc1ccc(Cl)cc1)C1CC(=O)N(CCc2ccccc2)C1 (configuration not stated)	-7%	0%	4.1µM*	18%
CC(c1ccccc1)n1c(-c2ccc(C(C)(C)C)cc2)n[nH]c1=S (configuration not stated)	-50%	3%	4.7µM*	20%
Cc1cc(NC(=O)CCC(=O)N(Cc2ccccc2)C2(C(=O)NC3CCCCC3)CCCC2)no1	1%	1%	u	9.3µM*
CCOC(=O)N1CCN(S(=O)(=O)c2ccc(F)c(C(=O)Nc3ccc(C)c(Cl)c3)c2)CC1	27%	-26%	-3%	13µM*
O=S(=O)(c1ccccc1)c1nnn2c1nc(NC1CCN(Cc3ccccc3)CC1)c1cc(Cl)ccc12	11%	-6%	1%	0.66µM*
Cc1c(Cl)cccc1NC(=O)CNC(=O)C1CCN(C(=O)Nc2ccccc2)CC1	x	3%	-24%	-19%
Cc1oc(-c2cccs2)nc1CN1CCN(CC(C)C)C(CCO)C1 (configuration not stated)	-1%	-1%	1.9µM*	-7%
COc1ccccc1NC(=O)c1ccccc1C(=O)Nc1ccccc1OC	2%	-9%	-2%	13%
CCOC(=O)c1nc2nc(-c3cccs3)cc(C(F)(F)F)n2n1	11%	4%	8.3µM*	23%
Cc1c(NC(=O)CN2C(=O)c3ccc([N+](=O)[O-])cc3C2=O)c(=O)n(-c2ccccc2)n1C	0%	-1%	27%	31%
O=C(COC(=O)c1cc(Cl)nc(Cl)c1)Nc1ccc(Cl)c(S(=O)(=O)N2CCOCC2)c1	x	-11%	x	x
O=C(OC1C[C@H]2CC[C@@H](C1)[N+]21CCCC1)C(O)(c1ccccc1)c1ccccc1 (some centres not stated)	x	x	9%	6.7µM*
COc1ccc(OC)c(-c2cc(C(=O)Nc3c(C)nn(Cc4ccccc4)c3C)no2)c1	11%	1%	u	13µM*
O=C(CSc1nc2ccccc2n1CC(=O)N1CCCCC1)N1CCCCC1	2%	2%	-12%	-9%
C/C(=N/NC(=O)NC12CC3CC(CC(C3)C1)C2)c1ccccc1	0%	3%	0.74µM*	u
N#CCCN(C(=O)COC(=O)CCc1c[nH]c2ccccc12)c1ccc(F)cc1	x	2%	u	u
COc1ccc(CCn2c(-c3cc([N+](=O)[O-])cc([N+](=O)[O-])c3)nc3nc4ccccc4nc32)cc1	24%	12%	0.74µM*	u
CC(C)(C)NC[C@H](O)COc1nsnc1N1CCOCC1	6%	0%	0.67µM*!	2.4µM*!
COc1ccc(C2c3c(-c4ccccc4O)n[nH]c3C(=O)N2Cc2ccco2)cc1OC (configuration not stated)	-6%	0%	-20%	-43%
CC(C)(C)c1ccc(OCCC(=O)Nc2ccc(N3CCOCC3)cc2N2CCOCC2)cc1	x	1%	u	u
C=CC[C@@H](C(=O)O)c1ccccc1	-7%	x	x	x
O=C(ONC1=NCCCCC1)c1c(F)cccc1F	-36%	-26%	-50%	13µM*
